Data published in PubChem BioAssay (NCATS).
Inconclusive results are not listed. A number with no mark means an inactive call. Activity calls are given as the source filed them. Calls follow the shape of the dose curve; as a rule, active = well fitted inhibition curve with a large enough effect; inconclusive = small, poorly fitted or top-dose-only effect; inactive = flat fitted curve, though single readings scatter.

Target: Calcium and integrin-binding protein 1 (Homo sapiens) (UniProt Q99828)
Test: Primary qHTS for Identification of Calcium Integrin Binding Protein 1 (CIB1) Competitor (AID 1508620);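 also: GST tagged CIB1 binding a fluorescein labelled alphaIIb integrin peptide tracer; top concentration of the series differs between compounds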
Conditions: CIB1-GST / FITC-alphaIIb peptide fluorescence polarization; series mostly up to 57.7 µM; activity change, negative = inhibition: at the top concentration
How it was run: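 CIB1-GST (1 uM final) and compound incubated 15 min at room temperature before adding FITC-alphaIIb peptide tracer (100 nM final). Competition for binding read by fluorescence polarization (ex 480, em 540) after another 15 min at room temperature.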
% is scaled to controls: 0 for no effect and ±100 for the full control effect.

Chain of Calcium and integrin-binding protein 1 (Homo sapiens) (Q99828 whole entry, looked up): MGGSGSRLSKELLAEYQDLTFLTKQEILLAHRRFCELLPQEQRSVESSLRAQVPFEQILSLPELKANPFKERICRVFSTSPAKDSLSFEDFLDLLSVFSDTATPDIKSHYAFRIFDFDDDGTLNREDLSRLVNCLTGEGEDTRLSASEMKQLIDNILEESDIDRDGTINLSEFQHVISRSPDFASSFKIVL

Row | Compound | activity change, negative = inhibition
1 | CC[C@H]1OC(=O)[C@H](C)C(=O)[C@H](C)[C@@H](OC2O[C@H](C)C[C@H](N(C)C)[C@H]2O)[C@@H](C)C[C@@H](C)C(=O)/C=C/[C@]1(C)O (stereo partly drawn) | 4.57%
2 | COc1cc(C(CO)CO[C@@H]2O[C@H](CO)[C@@H](O)[C@H](O)[C@H]2O)ccc1O (stereo partly drawn) | -2.7%
3 | COC(=O)[C@]1(Cc2ccc(O)c(CC=C(C)C)c2)OC(=O)C(O)=C1c1ccc(O)cc1 | -1.56%
4 | CN(C)CCC[C@]1(c2ccc(F)cc2)OCc2cc(C#N)ccc21 | 1.14% [at 114 µM]
5 | O=C(O)c1cc(O[C@@H]2O[C@H](CO)[C@@H](O)[C@H](O)[C@H]2O)ccc1O | -5.36%
6 | COc1cc(CC2COC(c3ccc(OC4OC(CO)C(O)C(O)C4O)c(OC)c3)C2CO)ccc1O (stereo not drawn) | -2.64%
7 | COC(=O)C1=C[C@@H](O)[C@@H](O)[C@H](O[C@@H]2O[C@H](CO)[C@@H](O)[C@H](O)[C@H]2OC(=O)/C=C/c2ccccc2)C1 | 2.36%
8 | COc1ccc([C@H]2OC[C@H]3[C@@H]2CO[C@@H]3c2ccc(O[C@@H]3O[C@H](CO)C(O)[C@H](O)[C@H]3O)c(OC)c2)cc1OC (stereo partly drawn) | 0.493%
9 | C[C@@H]1O[C@@H](O[C@H]2[C@H](Oc3cc(O)c(C(=O)CCc4ccc(O)cc4)c(O)c3)O[C@H](CO)[C@@H](O)[C@@H]2O)[C@H](O)[C@H](O)[C@H]1O | -0.439% [at 114 µM]
10 | O=C(OCC1OC(Oc2ccc(O)cc2COC(=O)C2(O)C(O)CCC(=O)C2OC(=O)C2C=CCC2)C(OC(=O)C2C=CCC2)C(O)C1O)C1C=CCC1 (stereo not drawn) | 0.155% [at 30.2 µM]
11 | C/C=C1\[C@H](O[C@@H]2O[C@H](CO)[C@@H](O)[C@H](O)[C@H]2O)OC=C(C(=O)O)[C@H]1CC(=O)OCCc1ccc(O)cc1 | 2.6%
12 | COc1cc(O)cc(O[C@@H]2O[C@H](CO)[C@@H](O[C@@H]3OC[C@](O)(CO)[C@H]3O)[C@H](O)[C@H]2O)c1OC | 1.08%
13 | C/C=C/C=C/C=C/C(=O)O[C@@H]1[C@@H](OC)C2=C(C(=O)N(C(CCC(=O)O)C(=O)O)C2)[C@@]2(C)CCCC(C)(C)[C@H]12 (stereo partly drawn) | -4.35%
14 | COC(=O)C1=CO[C@@H](O[C@@H]2O[C@H](CO)[C@@H](O)[C@H](O)[C@H]2O)[C@@H]2[C@@H](C)[C@@H](OC(=O)/C=C/c3ccccc3)[C@@H](O)[C@H]12 | 0.301%

Tested on: not listed separately
Test: Primary qHTS for inhibitors of nuclear receptor binding SET domain protein 2 (NSD2) in an isogenic RCH-ACV NSD2 p.E1099K mutant (9B) (AID 1645876); also: nearly all actives have a fitted effect of over 70% in size
Conditions: RCH-ACV (leukaemia line) NSD2 E1099K (9B) viability, CellTiter-Glo, 72 h; series mostly up to 44.9 µM; activity change, negative = viability loss: at the top concentration

Row | Compound | activity change, negative = viability loss | outcome
15 | CC(=O)OCC(Cc1ccccc1)NC(=O)C(Cc1ccccc1)NC(=O)c1ccccc1 (stereo not drawn) | -4.93% [at 17.3 µM] | –
16 | CC1(C)CC[C@]2(C(=O)O[C@@H]3O[C@H](CO)[C@@H](O)[C@H](O)[C@H]3O)CC[C@]3(C)C(=CCC4[C@@]5(C)CC[C@H](OC6OC(C(=O)O)C(OC7OC(CO)C(O)C(O)C7O)C(O)C6O)C(C)(C)C5CC[C@]43C)C2C1 (stereo partly drawn) | -8.98% [at 9.23 µM] | –
17 | CC(=O)NC1CC(=O)C23C(=O)NC(Cc4c[nH]c5ccccc45)C2C(C)=C(C)C(O)C3/C=C/CC(C)/C=C(/C)C(O)C1O (stereo not drawn) | -6.63% [at 17.3 µM] | –
18 | C=C(C(=O)O)[C@@H]1CC[C@@]2(C)CCC[C@@](C)(O)[C@@H]2C1 | -5.63% | –
19 | CC(=O)c1ccc(O[C@@H]2OC[C@@H](O)[C@H](O)[C@H]2O[C@]2(CO)O[C@H](CO)[C@@H](O)[C@@H]2O)c(O)c1 | 4.23% [at 17.3 µM] | –
20 | CC1CC(=O)[C@]2(O)C(C(=O)OCCc3ccc(O)cc3)=CO[C@@H](O[C@@H]3O[C@H](CO)[C@@H](O)[C@H](O)[C@H]3O)[C@H]12 (stereo partly drawn) | 0.184% [at 17.3 µM] | –
21 | CC(=O)OCC1=CCC2C(C)(C)CCCC2(C)C12CCC(C)(CC(=O)O)O2 (stereo not drawn) | -8.21% | –
22 | CC(=O)O[C@@H]1C(=O)C(C)=C(CCC(C)CC(=O)O)[C@@]2(C)CCCC(C)(C)C12 (stereo partly drawn) | -12.1% | –
23 | C[C@@H]1O[C@@H](O[C@H]2[C@H](O[C@H]3[C@H](O[C@H]4CC[C@@]5(C)C(CC[C@]6(C)C5CC=C5[C@@H]7CC(C)(C)C[C@@H](O)[C@]7(C)CC[C@]56C)C4(C)C)O[C@H](C(=O)O)[C@@H](O)[C@@H]3O)O[C@H](C(=O)O)[C@H](O)[C@@H]2O)[C@H](O)[C@H](O)[C@H]1O (stereo partly drawn) | – | inactive [at 9.23 µM]
24 | C[C@H]1[C@H](C)CC[C@]2(C(=O)O)CC[C@]3(C)C(=CCC4[C@@]5(C)C[C@@H](O)[C@H](O)C(C)(C)C5CC[C@]43C)[C@H]12 (stereo partly drawn) | -7.06% [at 17.3 µM] | –
25 | CC(C)(O)[C@@H]1CC[C@]2(CO)[C@@H](O)CC[C@](C)(O)[C@H]2[C@@H]1O[C@@H]1O[C@H](CO)[C@@H](O)[C@H](O)[C@H]1O | -5.28% [at 17.3 µM] | –
26 | Cc1ccc(C)c(S(=O)(=O)n2cnc3ccccc32)c1 | 2.9% | –
27 | O=C(OC[C@H]1O[C@H](O[C@H]2CO[C@H](CO)[C@@H](O)[C@@H]2O)[C@H](O)[C@@H](O)[C@H]1O)c1ccccc1 | -0.352% [at 17.3 µM] | –
28 | CC(C)(Oc1ccc(-c2nc3cc(Cl)ccc3s2)cc1)C(=O)O | -6.11% | –
29 | C/C1=C\CC[C@]2(C)O[C@H]2C(=O)c2c(C)coc2C1 | -13.9% | –
30 | CC(=O)O[C@H]1[C@H](O[C@H]2CC[C@]34C[C@]35CC[C@]3(C)[C@@H]([C@@]6(C)CC[C@@H](C(C)(C)O)O6)[C@@H](O)C[C@@]3(C)[C@@H]5C[C@H](O[C@@H]3O[C@H](CO)[C@@H](O)[C@H](O)[C@H]3O)[C@H]4C2(C)C)OC[C@@H](OC(C)=O)[C@@H]1O | 3.05% | –
31 | COc1ccc(C2OCC3C(c4cc(OC)c5c(c4)OCO5)OCC23)cc1OC (stereo not drawn) | -8.26% [at 17.3 µM] | –
32 | C=C1C(O)CC2C(C(=O)O)=COC(O[C@@H]3O[C@H](COC(=O)c4ccc(O)cc4)[C@@H](O)[C@H](O)[C@H]3O)C12 (stereo partly drawn) | -4.49% [at 17.3 µM] | –
33 | C[C@@H]1CC[C@]2(C(=O)O[C@@H]3O[C@H](CO[C@@H]4O[C@H](CO)[C@@H](O[C@@H]5O[C@@H](C)[C@H](O)[C@@H](O)[C@H]5O)[C@H](O)[C@H]4O)[C@@H](O)[C@H](O)[C@H]3O)CC[C@]3(C)C(=CCC4[C@@]5(C)C[C@@H](O)[C@H](O)[C@@](C)(CO)C5CC[C@]43C)C2[C@H]1C (stereo partly drawn) | – | inactive [at 9.23 µM]
34 | CC1(C)C[C@H](O)C[C@@]2(C)[C@H]1[C@H](O)C=C1COC(=O)[C@@]12O | -4.15% | –

Row | Compound | activity change, negative = viability loss | outcome
35 | C/C=C1/[C@H](O[C@@H]2O[C@H](CO)[C@@H](O)[C@H](O)[C@H]2O)OC=C(C(=O)OC)[C@H]1CC(=O)OCCc1ccc(O)c(O)c1 | -17.9% [at 17.3 µM] | –
36 | COc1ccc(O[C@@H]2O[C@H](CO)[C@@H](O)[C@H](O)[C@H]2O)cc1OC | -4.42% | –
37 | C=CC(C)(O)CC/C=C(\C)C1CC=C(C)C(=O)O1 (stereo not drawn) | -18.1% | –
38 | C[C@@H]1O[C@@H](O[C@H]2[C@H](O[C@H]3[C@H](O[C@H]4CC[C@@]5(C)C(CC[C@]6(C)C5CC=C5[C@@H]7CC(C)(C)C[C@@H](O)[C@]7(C)CC[C@]56C)[C@@]4(C)CO)O[C@H](C(=O)O)[C@@H](O)[C@@H]3O)O[C@H](C(=O)O)[C@H](O)[C@@H]2O)[C@H](O)[C@H](O)[C@H]1O (stereo partly drawn) | 4.66% [at 9.23 µM] | –
39 | CC1=CC2=C(C)C(=O)C(C)(O)C(O)C2CO1 (stereo not drawn) | 4.98% | –
40 | CC[C@H]1OC(=O)[C@H](C)C(=O)[C@H](C)[C@@H](OC2O[C@H](C)C[C@H](N(C)C)[C@H]2O)[C@@H](C)C[C@@H](C)C(=O)/C=C/[C@]1(C)O (stereo partly drawn) | -16.8% [at 17.3 µM] | –
41 | COc1cc(C(CO)CO[C@@H]2O[C@H](CO)[C@@H](O)[C@H](O)[C@H]2O)ccc1O (stereo partly drawn) | -5.58% | –
42 | COC(=O)[C@]1(Cc2ccc(O)c(CC=C(C)C)c2)OC(=O)C(O)=C1c1ccc(O)cc1 | – | inactive [at 17.3 µM]
43 | CN(C)CCC[C@]1(c2ccc(F)cc2)OCc2cc(C#N)ccc21 | -5.56% | –
44 | O=C(O)c1cc(O[C@@H]2O[C@H](CO)[C@@H](O)[C@H](O)[C@H]2O)ccc1O | 2.97% | –
45 | COc1cc(CC2COC(c3ccc(OC4OC(CO)C(O)C(O)C4O)c(OC)c3)C2CO)ccc1O (stereo not drawn) | – | inactive [at 17.3 µM]
46 | COC(=O)C1=C[C@@H](O)[C@@H](O)[C@H](O[C@@H]2O[C@H](CO)[C@@H](O)[C@H](O)[C@H]2OC(=O)/C=C/c2ccccc2)C1 | -3.33% [at 17.3 µM] | –
47 | COc1ccc([C@H]2OC[C@H]3[C@@H]2CO[C@@H]3c2ccc(O[C@@H]3O[C@H](CO)C(O)[C@H](O)[C@H]3O)c(OC)c2)cc1OC (stereo partly drawn) | -15.6% [at 17.3 µM] | –
48 | C[C@@H]1O[C@@H](O[C@H]2[C@H](Oc3cc(O)c(C(=O)CCc4ccc(O)cc4)c(O)c3)O[C@H](CO)[C@@H](O)[C@@H]2O)[C@H](O)[C@H](O)[C@H]1O | – | inactive
49 | O=C(OCC1OC(Oc2ccc(O)cc2COC(=O)C2(O)C(O)CCC(=O)C2OC(=O)C2C=CCC2)C(OC(=O)C2C=CCC2)C(O)C1O)C1C=CCC1 (stereo not drawn) | – | inactive [at 17.3 µM]
50 | C/C=C1\[C@H](O[C@@H]2O[C@H](CO)[C@@H](O)[C@H](O)[C@H]2O)OC=C(C(=O)O)[C@H]1CC(=O)OCCc1ccc(O)cc1 | – | inactive [at 17.3 µM]
51 | COc1cc(O)cc(O[C@@H]2O[C@H](CO)[C@@H](O[C@@H]3OC[C@](O)(CO)[C@H]3O)[C@H](O)[C@H]2O)c1OC | 0.432% [at 17.3 µM] | –
52 | C/C=C/C=C/C=C/C(=O)O[C@@H]1[C@@H](OC)C2=C(C(=O)N(C(CCC(=O)O)C(=O)O)C2)[C@@]2(C)CCCC(C)(C)[C@H]12 (stereo partly drawn) | -2.57% [at 17.3 µM] | –
53 | COC(=O)C1=CO[C@@H](O[C@@H]2O[C@H](CO)[C@@H](O)[C@H](O)[C@H]2O)[C@@H]2[C@@H](C)[C@@H](OC(=O)/C=C/c3ccccc3)[C@@H](O)[C@H]12 | -1.78% [at 17.3 µM] | –
